Source: PubChem BioAssay AID1159580 (chemical genetic matrix, 2015)
Out of some 5,500 compounds screened, about 2,000 (36%) were called active. Inconclusive results (about 18%) are left out. No stated cut-off is given here; in the data, active means normalized growth mostly below about 0.91 (no sharp cut-off); inconclusive means no clear call, values can overlap the other calls; inactive means mostly above about 0.92. The list shows a part of the results.

Test: chemical genetic growth profiling, strain panel (AID 1159580);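 further: tested at 20 µM; growth read once vehicle control cultures reached saturation at 30 °C; 1 = growth at the plate median or of vehicle wells; lower values mean less growth of the strain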
Conditions: growth OD

Measured: normalized growth

CCCCCC(=O)O[C@]1(C(C)=O)CCC2C3CCC4=CC(=O)CC[C@]4(C)C3CC[C@@]21C (some centres undefined)
inactive: S. cerevisiae deletion strains, locus YJR066W, strain TOR1, hits give low values 0.939 | S. cerevisiae deletion strains, locus YKL009W, strain mrt4, hits give low values 1.01 | S. cerevisiae deletion strains, locus YKL068W, hits give low values 1 | S. cerevisiae deletion strains, locus YKL085W, strain MDH1 (second series), hits give low values 1.01 | S. cerevisiae deletion strains, locus YKL085W, strain MDH1, hits give low values 1.01 | S. cerevisiae deletion strains, locus YKL160W, strain elf1, hits give low values 0.998 | S. cerevisiae deletion strains, locus YKL190W, strain CNB1, hits give low values 1.01 | S. cerevisiae deletion strains, locus YKR001C, strain vps1, hits give low values 1.01 | S. cerevisiae deletion strains, locus YKR026C, strain gcn3, hits give low values 1 | S. cerevisiae deletion strains, locus YKR091W, strain srl3, hits give low values 0.99 | S. cerevisiae deletion strains, locus YLL001W, strain dnm1, hits give low values 1 | S. cerevisiae deletion strains, locus YLL026W, hits give low values 1.01 | S. cerevisiae deletion strains, locus YLL041C, strain sdh2, hits give low values 0.99 | S. cerevisiae deletion strains, locus YLR027C, strain aat2, hits give low values 1 | S. cerevisiae deletion strains, locus YLR039C, strain RIC1, hits give low values 1.02 | S. cerevisiae deletion strains, locus YLR058C, strain SHM2, hits give low values 1.02 | S. cerevisiae deletion strains, locus YLR102C, strain apc9, hits give low values 1.01 | S. cerevisiae deletion strains, locus YLR113W, strain HOG1, hits give low values 0.988 | S. cerevisiae deletion strains, locus YLR221C, strain rsa3, hits give low values 0.999 | S. cerevisiae deletion strains, locus YLR258W, strain gsy2, hits give low values 1 | S. cerevisiae deletion strains, locus YLR262C, strain YPT6 (second series), hits give low values 1.02 | S. cerevisiae deletion strains, locus YLR262C, strain YPT6, hits give low values 1.09 | S. cerevisiae deletion strains, locus YLR268W, strain sec22, hits give low values 1.02 | S. cerevisiae deletion strains, locus YLR320W, strain mms22, hits give low values 1.01 | S. cerevisiae deletion strains, locus YLR330W, strain CHS5, hits give low values 1.01 | S. cerevisiae deletion strains, locus YLR342W, strain FKS1 (second series), hits give low values 0.997 | S. cerevisiae deletion strains, locus YLR342W, strain FKS1, hits give low values 0.996 | S. cerevisiae deletion strains, locus YLR357W, strain rsc2, hits give low values 1.01 | S. cerevisiae deletion strains, locus YLR370C, strain arc18, hits give low values 0.998 | S. cerevisiae deletion strains, locus YLR371W, strain rom2, hits give low values 1.01 | S. cerevisiae deletion strains, locus YLR384C, strain iki3, hits give low values 0.996 | S. cerevisiae deletion strains, locus YLR418C, strain cdc73, hits give low values 1.01 | S. cerevisiae deletion strains, locus YML016C, strain PPZ1, hits give low values 1 | S. cerevisiae deletion strains, locus YML032C, strain rad52, hits give low values 1.01 | S. cerevisiae deletion strains, locus YML120C, strain ndi1, hits give low values 1 | S. cerevisiae deletion strains, locus YML124C, strain tub3, hits give low values 1 | S. cerevisiae deletion strains, locus YMR058W, strain fet3, hits give low values 1.01 | S. cerevisiae deletion strains, locus YMR078C, strain ctf18, hits give low values 1.01 | S. cerevisiae deletion strains, locus YMR125W, strain sto1, hits give low values 1.01 | S. cerevisiae deletion strains, locus YMR129W, hits give low values 1 | S. cerevisiae deletion strains, locus YMR205C, strain PFK2, hits give low values 0.973 | S. cerevisiae deletion strains, locus YMR223W, strain ubp8, hits give low values 1.01 | S. cerevisiae deletion strains, locus YMR231W, strain pep5, hits give low values 1 | S. cerevisiae deletion strains, locus YMR307W, strain GAS1, hits give low values 1.1 | S. cerevisiae deletion strains, locus YNL067W, strain RPL9B, hits give low values 0.998 | S. cerevisiae deletion strains, locus YNL071W, strain lat1, hits give low values 1 | S. cerevisiae deletion strains, locus YNL128W, strain TEP1, hits give low values 1.02 | S. cerevisiae deletion strains, locus YNL183C, strain NPR1, hits give low values 0.965 | S. cerevisiae deletion strains, locus YNL209W, strain ssb2, hits give low values 1 | S. cerevisiae deletion strains, locus YNL233W, strain BNI4, hits give low values 1.03 | S. cerevisiae deletion strains, locus YNL248C, strain rpa49, hits give low values 1 | S. cerevisiae deletion strains, locus YNL250W, strain rad50, hits give low values 1.01 | S. cerevisiae deletion strains, locus YNL271C, strain bni1, hits give low values 1.02 | S. cerevisiae deletion strains, locus YNL298W, strain CLA4, hits give low values 1.02 | S. cerevisiae deletion strains, locus YNL307C, strain MCK1, hits give low values 1.01 | S. cerevisiae deletion strains, locus YNL322C, strain KRE1 (second series), hits give low values 0.999 | S. cerevisiae deletion strains, locus YNL322C, strain KRE1, hits give low values 1.01 | S. cerevisiae deletion strains, locus YNR049C, strain mso1, hits give low values 1 | S. cerevisiae deletion strains, locus YNR052C, strain pop2, hits give low values 1.02 | S. cerevisiae deletion strains, locus YOL012C, strain htz1 1.02 | S. cerevisiae deletion strains, locus YOL147C, strain pex11, hits give low values 1 | S. cerevisiae deletion strains, locus YOR001W, strain rrp6, hits give low values 1.01 | S. cerevisiae deletion strains, locus YOR061W, strain CKA2, hits give low values 1 | S. cerevisiae deletion strains, locus YOR069W, strain VPS5, hits give low values 1.01 | S. cerevisiae deletion strains, locus YOR070C, strain gyp1, hits give low values 1 | S. cerevisiae deletion strains, locus YOR080W, strain dia2, hits give low values 1 | S. cerevisiae deletion strains, locus YOR083W, strain WHI5, hits give low values 0.997 | S. cerevisiae deletion strains, locus YOR106W, strain vam3, hits give low values 1.01 | S. cerevisiae deletion strains, locus YOR136W, strain idh2, hits give low values 1.02 | S. cerevisiae deletion strains, locus YOR144C, strain elg1, hits give low values 1.01 | S. cerevisiae deletion strains, locus YOR184W, strain ser1, hits give low values 0.969 | S. cerevisiae deletion strains, locus YOR231W, strain MKK1, hits give low values 0.976 | S. cerevisiae deletion strains, locus YOR265W, strain rbl2, hits give low values 0.998 | S. cerevisiae deletion strains, locus YOR270C, strain vph1, hits give low values 1.04 | S. cerevisiae deletion strains, locus YOR290C, strain snf2, hits give low values 0.959 | S. cerevisiae deletion strains, locus YOR316C, strain cot1, hits give low values 1.01 | S. cerevisiae deletion strains, locus YPL051W, strain arl3, hits give low values 1.01 | S. cerevisiae deletion strains, locus YPL055C, strain LGE1, hits give low values 1.01 | S. cerevisiae deletion strains, locus YPL078C, strain atp4, hits give low values 1.01 | S. cerevisiae deletion strains, locus YPL106C, strain sse1, hits give low values 0.986 | S. cerevisiae deletion strains, locus YPL240C, strain hsp82, hits give low values 0.991 | S. cerevisiae deletion strains, locus YPL241C, strain CIN2, hits give low values 1 | S. cerevisiae deletion strains, locus YPL256C, strain CLN2, hits give low values 0.958 | S. cerevisiae deletion strains, locus YPR119W, strain clb2, hits give low values 1.01 | S. cerevisiae deletion strains, locus YPR141C, strain kar3, hits give low values 1.01 | S. cerevisiae deletion strains, locus YPR163C, strain tif3, hits give low values 1.01 | S. cerevisiae deletion strains, locus YPR167C, strain met16, hits give low values 1.01 | S. cerevisiae deletion strains, strain wtn01, hits give low values 1.01 | S. cerevisiae strains, strain wild type, hits give low values 1.01
